Data as given in PubChem BioAssay.
Where “and” joins values, the source holds several entries; their conditions need not be identical. Equal values may be shown once. Results filed as inconclusive are left out. More than one record can exist for a structure, and the calls need not agree. Calls of active or inactive are those of the source.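 How the source made its calls, unless noted: active means at least 20% inhibition of 6-phosphogluconate dehydrogenase activity; inactive means the rest.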

How the values were obtained:
[1] = molecular target: 6-phosphogluconate dehydrogenase, decarboxylating (Homo sapiens) (UniProt P52209); experiment: 6PGD enzyme inhibitors, primary screen, biochemical, human, recombinant enzyme, NADPH absorbance (AID 1159550); details: recombinant 6PGD, NADPH absorbance 341 nm; at 10 µM; stronger effect = higher value
[2] = JHH-DIPG-1 glioma cell viability, MIPE5.0 library, CellTiter-Glo luminescence, qHTS (AID 1347067; cut-off not given, nearly all actives have AC50 up to about 26 µM;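 further: cells exposed to compound for 48 hours before readout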); details: JHH-DIPG-1 glioma viability, CellTiter-Glo ATP luminescence
[3] = molecular target: Mitogen-activated protein kinase 7 (Homo sapiens) (UniProt Q13164); experiment: ERK5 transactivation activators in reporter cells, primary screen, cell-based, HTS (AID 1508626;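 active means luciferase signal above three times the same-plate solvent-only control wells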;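 further: luciferase driven by Gal4-ERK5 fusion binding five Gal4 sites before minimal TATA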); details: HeLa Gal4-ERK5 transactivation, 18 h, at 5 µM, stronger effect = higher value
[4] = growth inhibition of DIPG glioma cells, dose response, cell-based, SU-DIPG-XIII, MIPE4.0, CellTiter-Glo, qHTS (AID 1347061; cut-off not given, nearly all actives have AC50 up to about 37 µM;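 further: cells exposed to compound for 48 hours before readout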); details: SU-DIPG-XIII viability, CellTiter-Glo ATP luminescence
[5] = growth inhibition of DIPG glioma cells, dose response, cell-based, JHH-DIPG-1, MIPE4.0, CellTiter-Glo, qHTS (AID 1347062; cut-off not given, nearly all actives have AC50 up to about 27 µM;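 on AC50: cells exposed to compound for two days before readout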); details: JHH-DIPG-1 viability, CellTiter-Glo ATP luminescence
[6] = growth inhibition of DIPG glioma cells, dose response, cell-based, SU-DIPG-IV, MIPE4.0, CellTiter-Glo, qHTS (AID 1347063; cut-off not given, nearly all actives have AC50 up to about 30 µM;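 further: compound exposure lasted 48 hours before the viability readout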); details: SU-DIPG-IV viability, CellTiter-Glo ATP luminescence
[7] = liver-stage malaria parasite growth inhibition, primary screen, cell-based, HepG2, luciferase luminescence, HepG2 viability (AID 624349; in the data active means parasite load remaining mostly below about 12%, no sharp cut-off; inactive means mostly above about 10%;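 further: 100% = mean of DMSO negative control wells on the same plate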); details: P. berghei liver stage in HepG2, luciferase luminescence, concentration not given here; parasite load remaining: stronger effect = lower value; viability: measured here: HepG2 viability without parasites
[8] = sensitizers of A549 cells to miR-34 induction, primary screen, imaging, A549 dox-inducible miR-34, nuclei and caspase counts (AID 1347080;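 active means compounds whose cell count with miR-34 switched on is under 0.7 times the count with it off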); details: A549 miR-34 inducible, Hoechst nuclei count, 48 h
[9] = survival rescue of mitochondrial mutant cells in low glucose, primary screen, MELAS cybrids, Rieske KO mouse fibroblasts, CellTiter-Glo (AID 1508586;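 active means mean z-score across replicates of 1.96 or higher in either the MELAS or the Rieske mutant cell line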;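 further: z relative to plate mean and SD of compound and empty wells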)
[10] = molecular target: NAD(+) hydrolase SARM1 (Homo sapiens) (UniProt Q6SZW1); experiment: SARM1 TIR NADase inhibitors, cell lysate, NAD-Glo luminescence (AID 1508614;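 active means compound whose remaining NAD level is above about 45 nM, limit read from the data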); details: SAM-TIR HEK293T lysate NADase, at 1 µM, stronger effect = higher value
[11] = viability rescue of complex I mutant cybrids, primary screen, cell-based, galactose medium, ATP luminescence (AID 1645843;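 active means z-score of at least 1.8 in each of two replicates, scored against plate mean and spread of sample wells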;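 further: positive z means more ATP and so rescue of galactose-driven cybrid death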); details: complex I mutant cybrid cells, 72 h, stronger effect = higher value
[12] = ICB984 medulloblastoma cell growth inhibition, synergistic combos for chromothripsis tumors, cisplatin or BGB combos (AID 1671451; call rule not given here;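 further: cells exposed for 96 hours before readout; 0% = vehicle DMSO and 100% = killing by high DMSO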); details: ICB984 medulloblastoma cells, drug combinations, stronger effect = higher value
[13] = stronger effect = lower value, cell number ratio, induced over uninduced
[14] = measured here: relative caspase fold change +Dox/-Dox
[15] = measured here: total cells with miR-34 induction, stronger effect = lower value
[16] = measured here: total cells without miR-34 induction
[17] = MELAS cybrid survival, CellTiter-Glo 48 h, stronger effect = higher value
[18] = Rieske KO mouse fibroblast survival, CellTiter-Glo 72 h

Sequence of NAD(+) hydrolase SARM1 (Homo sapiens) (Q6SZW1 whole entry, looked up): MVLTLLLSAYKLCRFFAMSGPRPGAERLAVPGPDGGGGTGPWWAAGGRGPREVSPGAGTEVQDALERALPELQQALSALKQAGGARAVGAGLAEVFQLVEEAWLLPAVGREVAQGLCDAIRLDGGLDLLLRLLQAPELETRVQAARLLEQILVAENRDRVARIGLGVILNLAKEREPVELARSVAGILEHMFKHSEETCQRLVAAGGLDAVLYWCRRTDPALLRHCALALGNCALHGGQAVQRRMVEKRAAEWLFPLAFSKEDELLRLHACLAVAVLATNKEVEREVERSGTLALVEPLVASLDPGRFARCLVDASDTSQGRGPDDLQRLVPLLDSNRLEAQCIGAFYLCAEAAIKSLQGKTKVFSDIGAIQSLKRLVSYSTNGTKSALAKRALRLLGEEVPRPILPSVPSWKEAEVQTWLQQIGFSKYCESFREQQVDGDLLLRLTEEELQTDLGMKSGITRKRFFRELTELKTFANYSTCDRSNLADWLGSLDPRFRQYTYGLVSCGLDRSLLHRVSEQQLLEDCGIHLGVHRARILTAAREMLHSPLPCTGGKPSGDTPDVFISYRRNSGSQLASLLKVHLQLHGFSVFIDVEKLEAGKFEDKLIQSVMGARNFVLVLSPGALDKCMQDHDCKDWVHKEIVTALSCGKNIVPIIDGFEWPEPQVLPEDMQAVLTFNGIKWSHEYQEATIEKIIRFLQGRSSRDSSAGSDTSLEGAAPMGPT
Sequence of 6-phosphogluconate dehydrogenase, decarboxylating (Homo sapiens) (P52209 whole entry, looked up): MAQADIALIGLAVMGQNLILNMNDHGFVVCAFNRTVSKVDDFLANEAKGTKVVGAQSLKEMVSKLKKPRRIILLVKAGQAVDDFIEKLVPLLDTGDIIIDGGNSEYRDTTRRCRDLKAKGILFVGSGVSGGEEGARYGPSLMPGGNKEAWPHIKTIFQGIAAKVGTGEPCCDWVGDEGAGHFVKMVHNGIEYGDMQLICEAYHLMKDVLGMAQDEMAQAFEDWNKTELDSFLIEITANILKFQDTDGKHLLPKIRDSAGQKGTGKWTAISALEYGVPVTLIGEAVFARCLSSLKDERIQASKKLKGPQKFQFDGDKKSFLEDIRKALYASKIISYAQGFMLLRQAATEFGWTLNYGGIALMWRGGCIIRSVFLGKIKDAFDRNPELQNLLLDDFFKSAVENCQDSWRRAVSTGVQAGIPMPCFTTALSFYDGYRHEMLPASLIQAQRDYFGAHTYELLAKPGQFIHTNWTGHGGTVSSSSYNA
Sequence of Mitogen-activated protein kinase 7 (Homo sapiens) (Q13164 whole entry, looked up, the tested form may be a part): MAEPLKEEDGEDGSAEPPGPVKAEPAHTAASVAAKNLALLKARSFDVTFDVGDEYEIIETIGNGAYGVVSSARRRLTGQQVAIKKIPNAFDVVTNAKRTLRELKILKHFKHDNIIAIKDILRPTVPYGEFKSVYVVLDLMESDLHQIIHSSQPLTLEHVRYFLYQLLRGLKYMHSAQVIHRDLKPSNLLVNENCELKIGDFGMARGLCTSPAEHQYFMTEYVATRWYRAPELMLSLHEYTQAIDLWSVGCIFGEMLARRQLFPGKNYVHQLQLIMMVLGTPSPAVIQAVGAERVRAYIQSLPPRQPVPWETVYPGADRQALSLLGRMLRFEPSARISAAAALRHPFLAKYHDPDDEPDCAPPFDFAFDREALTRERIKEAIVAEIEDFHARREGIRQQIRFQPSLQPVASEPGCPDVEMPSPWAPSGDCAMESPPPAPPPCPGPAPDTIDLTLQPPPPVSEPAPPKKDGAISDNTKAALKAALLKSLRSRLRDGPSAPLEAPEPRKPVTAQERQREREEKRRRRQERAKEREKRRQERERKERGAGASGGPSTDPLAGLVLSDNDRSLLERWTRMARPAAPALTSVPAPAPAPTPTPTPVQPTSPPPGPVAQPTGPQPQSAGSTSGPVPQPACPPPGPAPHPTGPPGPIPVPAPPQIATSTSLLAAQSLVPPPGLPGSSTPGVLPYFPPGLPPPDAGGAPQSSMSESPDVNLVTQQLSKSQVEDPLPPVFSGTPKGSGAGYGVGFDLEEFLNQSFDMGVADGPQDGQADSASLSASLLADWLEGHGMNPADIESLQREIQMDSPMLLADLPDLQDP

**Q.** For `C=C1CC[C@@H]2[C@](C)(CO)[C@H](O)CC[C@@]2(C)[C@@H]1C/C=C1/C(=O)OC[C@H]1O`, which inhibition [1] is on record?
**A.** -4.69% (inactive)

**Q.** And the AC50 [2]?
**A.** 14.8 µM (active)

**Q.** And the luciferase signal [3]?
**A.** 176 AU (active)

**Q.** With `COc1ccc(CCC(=O)c2c(O)cc(O[C@@H]3O[C@H](CO)[C@@H](O)[C@H](O)[C@H]3O[C@@H]3O[C@@H](C)[C@H](O)[C@@H](O)[C@H]3O)cc2O)cc1O` as the compound, how does the inhibition [1] read?
**A.** -14.9% (inactive)

**Q.** And the AC50 [4]?
**A.** 2.35 µM (active)

**Q.** And the outcome [5]?
**A.** inactive

**Q.** And the outcome [6]?
**A.** inactive

**Q.** And the luciferase signal [3]?
**A.** 36 AU (inactive)

**Q.** For `CC(C)(O)CC[C@@H](O)[C@](C)(O)[C@H]1CC[C@@]2(O)C3=CC(=O)[C@@H]4C[C@@H](O)[C@@H](O)C[C@]4(C)[C@H]3CC[C@]12C`, which inhibition [1] is on record?
**A.** 8% (inactive)

**Q.** And the outcome [5]?
**A.** inactive

**Q.** What about the outcome [6] of the same compound?
**A.** inactive

**Q.** What about the outcome [2] of the same compound?
**A.** inactive

**Q.** What about the luciferase signal [3] of the same compound?
**A.** 60 AU (inactive)

**Q.** Which results are given for `C[C@H]1C[C@H]2[C@@H]3CCC4=CC(=O)C=C[C@]4(C)[C@@]3(F)[C@@H](O)C[C@]2(C)[C@@]1(O)C(=O)CO`?
**A.** parasite load remaining [7]: 183% (inactive) and 101% (inactive); viability [7]: 104% and 71.8%; inhibition [1]: -0.85% (inactive); outcome [4]: inactive; outcome [5]: inactive; outcome [6]: inactive; fold change [8, 13]: 0.813 (inactive); fold change [8, 14]: 1.45; cell count [8, 15]: 6320; cell count [8, 16]: 7770; z-score [9, 17]: -0.582 (inactive); z-score [9, 18]: -0.299; remaining NAD [10]: 10 nM (inactive); luciferase signal [3]: 80 AU (inactive)

**Q.** Which results are given for `CC1(C)[C@@H](O)CC[C@]2(C)[C@H]3C(=O)C=C4[C@@H]5C[C@@](C)(C(=O)O)CC[C@]5(C)CC[C@@]4(C)[C@]3(C)CC[C@@H]12`?
**A.** inhibition [1]: 6.1% (inactive); outcome [4]: inactive; outcome [5]: inactive; outcome [6]: inactive; outcome [2]: inactive; remaining NAD [10]: 10 nM (inactive); luciferase signal [3]: 56 AU (inactive)

**Q.** Which results are given for `CC(C)C[C@H]1C(=O)N2CCC[C@H]2[C@]2(O)O[C@](NC(=O)[C@@H]3C=C4c5cccc6[nH]c(Br)c(c56)C[C@H]4N(C)C3)(C(C)C)C(=O)N12`?
**A.** parasite load remaining [7]: 105% (inactive); viability [7]: 88.9%; inhibition [1]: -9.44% (inactive); fold change [8, 13]: 1.36 (inactive) and 1.09 (inactive); fold change [8, 14]: 1.68 and 0.668; cell count [8, 15]: 5460 and 4760; cell count [8, 16]: 4010 and 4360; z-score [9, 17]: -0.164 (inactive); z-score [9, 18]: -0.261; remaining NAD [10]: 10 nM (inactive); luciferase signal [3]: 200 AU (inactive); z-score [11]: -1.32 (inactive) and -1.22 (inactive)

**Q.** Which results are given for `COc1cc([C@@H]2c3cc4c(cc3[C@@H](O[C@@H]3O[C@@H]5CO[C@@H](c6cccs6)O[C@H]5[C@H](O)[C@H]3O)[C@H]3COC(=O)[C@H]23)OCO4)cc(OC)c1O`?
**A.** inhibition [1]: -2.92% (inactive); AC50 [5]: 13.2 µM (active); AC50 [6]: 0.332 µM (active); AC50 [2]: 9.34 µM (active); remaining NAD [10]: 10 nM (inactive); luciferase signal [3]: 72 AU (inactive); inhibition ([12]; BGB IC20 combo, at 0.005 µM): 20.5% and 3.66%; inhibition ([12]; BGB IC40 combo, at 0.005 µM): -28.7% and -5.88%; inhibition ([12]; BGB IC40 combo, at 0.05 µM): -11.6% and -12.3%; inhibition ([12]; at 0.5 µM): -25.1% (inactive) and -14.4% (inactive); inhibition ([12]; cisplatin combo, at 0.05 µM): -14.7% and -16.3%; inhibition ([12]; cisplatin combo, at 0.5 µM): -25.3% and 3.4%; inhibition ([12]; cisplatin combo, at 5 µM): -14.6% and 1.51%; inhibition ([12]; measured here: 5 uM single agent, at 5 µM): -8.36% and -4.68%

**Q.** For `CC[C@@]1(O)C[C@H](O[C@H]2C[C@H](N(C)C)[C@H](O[C@H]3C[C@H](O)[C@H](O[C@H]4CCC(=O)[C@H](C)O4)[C@H](C)O3)[C@H](C)O2)c2c(cc3c(c2O)C(=O)c2c(O)cccc2C3=O)[C@H]1C(=O)OC`, which parasite load remaining [7] is on record?
**A.** -0.835% (inactive)

**Q.** What about the viability [7] of the same compound?
**A.** 14.5%

**Q.** What about the inhibition [1] of the same compound?
**A.** 13.5% (inactive)

**Q.** What about the AC50 [5] of the same compound?
**A.** 0.332 µM (active)

**Q.** And the AC50 [6]?
**A.** 0.469 µM (active)

**Q.** And the AC50 [2]?
**A.** 11.8 µM (active)

**Q.** What about the fold change [8, 13] of the same compound?
**A.** 1.94 (inactive)

**Q.** What about the fold change [8, 14] of the same compound?
**A.** 0.972

**Q.** And the cell count [8, 15]?
**A.** 1190

**Q.** What about the cell count [8, 16] of the same compound?
**A.** 612

**Q.** And the z-score [9, 17]?
**A.** 0.116

**Q.** And the z-score [9, 18]?
**A.** 2.56

**Q.** And the z-score [11]?
**A.** -1.88 (inactive)

**Q.** Which results are given for `Nc1ccn([C@@H]2O[C@H](CO)[C@@H](O)[C@H]2O)c(=O)n1`?
**A.** inhibition [1]: -4.47% (inactive); outcome [4]: inactive; outcome [5]: inactive; outcome [2]: inactive; luciferase signal [3]: 60 AU (inactive)

**Q.** What does the source list for `C=C(C)[C@@H]1CC[C@]2(C(=O)O)CC[C@]3(C)[C@H](CC[C@@H]4[C@@]5(C)CC[C@H](O)C(C)(C)[C@@H]5CC[C@]43C)[C@@H]12`?
**A.** parasite load remaining [7]: -8.09% (active) and 64% (inactive); viability [7]: 99.2% and 78.2%; inhibition [1]: 0.445% (inactive); outcome [4]: inactive; outcome [5]: inactive; outcome [6]: inactive; outcome [2]: inactive; fold change [8, 13]: 0.792 (inactive) and 1.12 (inactive); fold change [8, 14]: 1.41 and 0.964; cell count [8, 15]: 5780 and 2010; cell count [8, 16]: 7300 and 1790; luciferase signal [3]: 64 AU (inactive)
